Test results as given in PubChem BioAssay (Tox21).
Inconclusive results are not listed. Where a call stands in place of a potency, no number is given. Active and inactive are the calls of the source. Unless noted, the call rests on the fitted dose curve; in most records, active means well fitted curve in the direction sought with a large enough effect in the repeat runs; inconclusive means weak or mixed curves; inactive means no such curve, though single readings can be large; an effect the other way counts as inactive or inconclusive. Non-standard residues stand in square brackets, D forms with d. Residues, ends and D or L forms follow the SMILES beside them. pGlu = O=C1CC[C@@H](C(=O)O)N1

Assays:
[1] = qHTS assay for small molecule agonists of the p53 signaling pathway (AID 651631; calls by dose curve; further: nearly all actives have a fitted effect of over 15% in size; further: potency means the concentration at half of the fitted maximal effect)
Method in brief: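 HCT-116 p53RE-bla reporter line, 16 h compound treatment at 37 °C, then fluorescence after 2 h with B/G FRET substrate.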

[2] = qHTS assay for small molecules that induce genotoxicity in human embryonic kidney cells expressing luciferase-tagged ATAD5 (AID 651632); further: nearly all actives have a fitted effect of over 15% in size; further: potency means the concentration at half of the fitted maximal effect
Method in brief: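 Increased luciferase signal from ATAD5-tagged reporter cells indicates DNA-damage-driven ATAD5 induction. HEK293T cells are treated for 16 hr at 37C before detection with Amplite.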

[3] = qHTS assay for small molecule agonists of the p53 signaling pathway - cell viability (AID 651633; calls by dose curve; further: nearly all actives have a fitted effect of over 30% in size; further: potency means the concentration at half of the fitted maximal effect)
Method in brief: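 Viability counter-read: CellTiter-Glo luminescence (30 min, room temperature) in the same p53RE-bla plates. These plates had been exposed to compounds for 16 h at 37 C.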

[4] = qHTS assay for small molecule disruptors of the mitochondrial membrane potential - cell viability (AID 720634; calls by dose curve;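 further: human HepG2 liver cancer cells; series mostly up to about 83 µM; nearly all actives have a fitted effect of over 20% in size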)
Method in brief: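 After overnight attachment at 37 C, HepG2 cells received compound or DMSO vehicle for 1 hr. Viability is then taken from ATP-driven luminescence following a 30 min room-temperature CellTiter-Glo step.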

[5] = qHTS assay to test for compound auto fluorescence at 590 nm (red) in HepG2 cells (AID 720674)
Method in brief: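 We screened compounds on adherent HepG2 cells, incubating them for an hour at 37 C in 5% CO2 before reading emission at 590 nm under 540 nm excitation; values reflect equivalence to Rose Bengal sodium fluorescence.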

[6] = qHTS assay to test for compound auto fluorescence at 535 nm (green) in HepG2 cells (AID 720675)
[7] = qHTS assay to test for compound auto fluorescence at 460 nm (blue) in HEK293 cells (AID 720678)
Method in brief: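 Intrinsic compound fluorescence is recorded in live HEK293 cultures after overnight incubation at 37C, 5% CO2, using excitation 405 nm and emission 460 nm. Values are referenced to triamterene.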

[8] = qHTS assay to test for compound auto fluorescence at 590 nm (red) in HEK293 cells (AID 720679)
Method in brief: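 Red autofluorescence, HEK293 cells: 2,000 cells/well; attach 4-5 hr 37C; add 23 nL cpd or DMSO; incubate o/n 37C 5% CO2; read Ex540/Em590; Rose Bengal sodium reference.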

[9] = qHTS assay for small molecules that induce genotoxicity in human embryonic kidney cells expressing luciferase-tagged ATAD5 - cell viability (AID 651634; calls by dose curve; further: nearly all actives have a fitted effect of over 25% in size)
Method in brief: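 Cytotoxicity counterscreen in HEK293T cells bearing an ATAD5-luciferase reporter: live-cell protease activity measured by CellTiter-Fluor fluorescence after 15.5 hr compound exposure.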

[10] = qHTS assay for small molecule disruptors of the mitochondrial membrane potential (AID 720635); further: potency means the concentration at half of the fitted maximal effect
Method in brief: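 Mitochondrial membrane potential tracked with Mito-MPS dye, red aggregates (ex 540/em 590 nm) against green monomers (ex 490/em 535 nm). Compound treatment 1 hr at 37C, dye 30 min in HepG2.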

Structure (SMILES)	Potency [1]	Potency [2]	Potency [3]	Potency [4]	Potency [5]	Potency [6]	Potency [7]	Potency [8]	Potency [9]	Potency [10]
C=CCNC1=C2C[C@@H](C)C[C@H](OC)[C@H](O)[C@@H](C)/C=C(\C)[C@H](OC(N)=O)[C@@H](OC)/C=C\C=C(/C)C(=O)NC(=CC1=O)C2=O	168 nM (active)	inactive	inactive	inactive	inactive	inactive	inactive	inactive		
O=C(c1cc2ccccc2o1)N1CCN(Cc2ccccc2)CC1	inactive	inactive		inactive	inactive	inactive	inactive	inactive	inactive	inactive
CCCN(CC)C(CC)C(=O)Nc1c(C)cccc1C (centres undefined)	inactive	inactive	inactive	inactive	inactive	inactive	inactive	inactive	inactive	
CC[C@H](C)[C@H](NC(=O)[C@H](Cc1ccccc1)NC(=O)[C@H](C)NC(=O)[C@H](CC(=O)O)NC(=O)[C@H](CCCCN)NC(=O)[C@H](CO)NC(=O)[C@@H]1CCCN1C(=O)[C@@H]1CCC(=O)N1)C(=O)NCC(=O)N[C@@H](CC(C)C)C(=O)N[C@@H](CCSC)C(N)=O ([pGlu]PSKDAFIGLM-NH2)	inactive	inactive	inactive	inactive	inactive	inactive	inactive	inactive	inactive	
COc1cc2[nH]c(C)c(CCN3CCN(c4ccccc4)CC3)c2cc1OC	inactive	inactive	inactive	inactive	inactive	inactive	inactive	inactive	inactive	
Cc1nc(NS(=O)(=O)c2ccc(N)cc2)nc(C)c1Br	inactive	inactive	inactive	inactive	inactive		inactive	inactive	inactive	
CN1c2cc(O)c(N=NC(N)=O)cc2CC1S(=O)(=O)O (centres undefined)	inactive	inactive	inactive	inactive	inactive	inactive	inactive	inactive		
O=C[C@H](O)[C@@H](O)[C@H](O[C@H]1O[C@H](CO)[C@@H](O[C@H]2O[C@H](CO)[C@@H](O)[C@H](O)[C@H]2O)[C@H](O)[C@H]1O)[C@H](O)CO	inactive	inactive		inactive	inactive	inactive	inactive	inactive	inactive	inactive
CC[C@@]1(O)C(=O)OCc2c1cc1n(c2=O)Cc2cc3c([N+](=O)[O-])cccc3nc2-1	473 nM (active)	inactive	473 nM (active)	inactive	inactive	inactive	inactive	inactive		
Oc1cc(O)cc(O)c1	inactive	inactive	inactive	inactive	inactive	inactive	inactive	inactive	inactive	
CC(C(=O)O)c1ccc(N2Cc3ccccc3C2=O)cc1 (centres undefined)	inactive	596 nM (active)	inactive		inactive	inactive	inactive	inactive	inactive	
N=C(N)c1ccc(OCCCOc2ccc(C(=N)N)cc2Br)c(Br)c1	inactive	inactive		inactive	inactive	inactive	inactive	inactive	inactive	inactive
CC1(S(=O)(=O)O)CC(=O)c2ccccc2C1=O (centres undefined)	21100 nM (active)	inactive	26600 nM (active)	inactive	inactive	inactive		inactive		
CNc1cc(OC)c(C(=O)N[C@H]2CCN(Cc3ccccc3)[C@H]2C)cc1Cl	inactive	inactive	inactive	inactive	inactive	inactive	inactive	inactive		
CCCC(=O)O[C@]1(C(=O)COC(C)=O)CC[C@H]2[C@@H]3C[C@H](F)C4=CC(=O)C=C[C@]4(C)[C@@]3(F)[C@@H](O)C[C@@]21C	inactive	inactive	inactive	inactive	inactive	inactive	inactive	inactive	inactive	
Cn1cc(NC(=O)c2cc(NC(=O)c3cc(NC=O)cn3C)cn2C)cc1C(=O)NCCC(=N)N	inactive	inactive	inactive	inactive	inactive		inactive	inactive	inactive	
O=C(CCCN1CCC(C(=O)c2ccc(F)cc2)CC1)c1ccc(F)cc1	inactive	inactive		inactive	inactive	inactive	inactive	inactive	inactive	inactive
COc1cc(C)c(/C=C/C(C)=C/C=C/C(C)=C/C(=O)O)c(C)c1C	29800 nM (active)	inactive		inactive	inactive	inactive	inactive	inactive	inactive	inactive
O=C1NC(=O)[C@H]2[C@@H]1[C@@H]1C=C[C@H]2C1	inactive	inactive	inactive	inactive	inactive	inactive	inactive	inactive	inactive	
Cc1ncc(COP(=O)(O)O)c(CN)c1O	inactive	inactive	inactive		inactive	inactive	inactive	inactive	inactive	
CC(O)CN(C)C (centres undefined)	inactive	inactive	inactive	inactive	inactive		inactive	inactive	inactive	

Structure (SMILES)	Potency [1]	Potency [2]	Potency [3]	Potency [4]	Potency [5]	Potency [6]	Potency [7]	Potency [8]	Potency [9]	Potency [10]
CC1(C)S[C@@H]2[C@H](NC(=O)Cc3ccccc3)C(=O)N2[C@H]1C(=O)O	inactive	inactive		inactive	inactive	inactive	inactive	inactive	inactive	inactive
CC(=O)c1ccc2c(c1)N(CCCN1CCN(CCO)CC1)c1ccccc1S2	inactive	inactive	inactive	inactive	inactive	inactive	inactive	inactive		
O=C1c2ccccc2C(=O)C1c1ccc(Cl)cc1	inactive	inactive	inactive	inactive	inactive	inactive	inactive	inactive	inactive	
CC(C)[C@@H](N)C(=O)O	inactive	inactive	inactive	inactive	inactive	inactive	inactive	inactive		
CCCOc1ccc2nc(NC(=O)OC)sc2c1	1500 nM (active)	1880 nM (active)	inactive	inactive	inactive	inactive	inactive	inactive		7500 nM (active)
Cc1c(N)nc(C(CC(N)=O)NCC(N)C(N)=O)nc1C(=O)NC(C(=O)NC(C)C(O)C(C)C(=O)NC(C(=O)NCCc1nc(-c2nc(C(=O)NCCCN[C@@H](C)c3ccccc3)cs2)cs1)C(C)O)C(O[C@@H]1O[C@@H](CO)[C@@H](O)[C@H](O)[C@@H]1O[C@H]1O[C@H](CO)[C@@H](O)[C@H](OC(N)=O)[C@@H]1O)c1cnc[nH]1 (some centres undefined)	150 nM (active)	inactive		inactive	inactive	inactive	inactive	inactive	inactive	inactive
CCN(CC)CCOC(=O)c1cccnc1	inactive	inactive	inactive	inactive	inactive		inactive	inactive	inactive	
CO[C@H]1C=CO[C@@]2(C)Oc3c(C)c(O)c4c(O)c(c5c(nc6cc(C)ccn65)c4c3C2=O)NC(=O)/C(C)=C\C=C[C@H](C)[C@H](O)[C@@H](C)[C@@H](O)[C@@H](C)[C@H](OC(C)=O)[C@@H]1C	inactive	inactive	inactive	inactive	inactive	inactive	inactive	inactive		
O=C(O)c1ccc(OCCn2ccnc2)cc1	inactive	inactive		inactive	inactive	inactive	inactive	inactive	inactive	inactive
CC(O)[C@@H]1NC(=O)[C@H](CCCCN)NC(=O)[C@@H](Cc2c[nH]c3ccccc23)NC(=O)[C@H](Cc2ccccc2)NC(=O)[C@@H](NC(=O)[C@H](N)Cc2ccccc2)CSSC[C@@H](C(=O)N[C@H](CO)[C@@H](C)O)NC1=O (some centres undefined)	inactive	inactive	inactive	inactive	inactive		inactive	inactive	inactive	
C=CCSSSCC=C	9440 nM (active)	inactive	inactive	inactive	inactive		inactive	inactive	inactive	
C#C[C@]1(OC(C)=O)CC[C@H]2[C@@H]3CCC4=CC(=O)CC[C@@H]4[C@H]3CC[C@@]21C	inactive	inactive	inactive	inactive	inactive	inactive	inactive	inactive		inactive
CC1(C)S[C@@H]2[C@H](NC(=O)C(C(=O)Oc3ccc4c(c3)CCC4)c3ccccc3)C(=O)N2[C@H]1C(=O)O (some centres undefined)	inactive	inactive	inactive	inactive	inactive		inactive	inactive	inactive	
CN[C@@H]1CCc2[nH]c3ccc(C(N)=O)cc3c2C1	inactive	inactive		inactive	inactive	inactive	inactive	inactive	inactive	inactive
CNC(=O)[C@H](Cc1c[nH]c2ccccc12)NC(=O)[C@@H](CC(=O)NO)CC(C)C	inactive		inactive	inactive	inactive	inactive	inactive	inactive	inactive	inactive
CCCC1C(=O)N2C(N(C)C)=Nc3ccc(C)cc3N2C1=O (centres undefined)	inactive		inactive	inactive	inactive	inactive	inactive	inactive	inactive	inactive
C=CCN1CCCC1CNC(=O)c1cc(S(N)(=O)=O)cc(OC)c1OC (centres undefined)	inactive		inactive	inactive	inactive	inactive	inactive	inactive	inactive	inactive
O=c1[nH]cnc2[nH]cc(CN3CCCCC3)c12	inactive	inactive		inactive	inactive	inactive	inactive	inactive	inactive	
CC(C)C[C@H](NC(=O)[C@@H](Cc1c[nH]c2ccccc12)NC(=O)[C@H](Cc1ccc(O)cc1)NC(=O)[C@H](CO)NC(=O)[C@H](Cc1c[nH]c2ccccc12)NC(=O)[C@H](Cc1cnc[nH]1)NC(=O)[C@@H]1CCC(=O)N1)C(=O)N[C@@H](CCCN=C(N)N)C(=O)N1CCC[C@@H]1C(=O)NCC(N)=O	inactive	inactive		inactive	inactive	inactive	inactive	inactive	inactive	
c1ccc2c(CCC3CCNCC3)c[nH]c2c1	inactive	inactive			inactive	inactive	inactive	inactive	inactive	
CCC(=O)OCC(=O)[C@@]1(OC(=O)CC)[C@H](C)C[C@H]2[C@H]3[C@H]([C@@H](O)C[C@@]21C)[C@@]1(C)C=CC(=O)C=C1C[C@H]3Cl	inactive	inactive		inactive	inactive		inactive	inactive	inactive	
